# Results taken from publication PMC9911399, “Two distinct binding modes provide the RNA-binding protein RbFox with extraordinary sequence specificity”.
# Substitutions are numbered along the chain they refer to; changes in the protein carry UniProt numbers. Over roughly 16,000 sequences, “ka relative to ugcaugu” has its median near 0.0091; the highest 2% begin near 0.032. What follows is part of a selection rich in the highest values, with near analogues and random picks from the rest.
# T1: RBFOX1 RRM (Homo sapiens, UniProt Q9NWB1 109-208)
# T1 sequence: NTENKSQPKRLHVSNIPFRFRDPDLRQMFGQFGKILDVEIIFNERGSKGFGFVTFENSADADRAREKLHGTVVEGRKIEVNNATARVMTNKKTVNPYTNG
# B1: UGUUCUC (DNA:RNA)
# RNA: GGGAGACCGGAAUUCAGAUUGUCCUGUUCUCUUAAAUCCCGUCGUAGCCACCA
# DNA 1: CAATCTGAATTCCGGTCTCCC
# DNA 2: TGGTGGCTACGACGGGATT
# B2: AGAUUUA (DNA:RNA)
# RNA: B1 RNA with U25A, U27A, C29U, C31A
# DNA 1: CAATCTGAATTCCGGTCTCCC
# DNA 2: TGGTGGCTACGACGGGATT
# B3: GCGCCAC (DNA:RNA)
# RNA: B1 RNA with U25G, G26C, U27G, U28C, U30A
# DNA 1: CAATCTGAATTCCGGTCTCCC
# DNA 2: TGGTGGCTACGACGGGATT
# B4: GUGGUGG (DNA:RNA)
# RNA: GGGAGACCGGAAUUCAGAUUGUCCGUGGUGGUUAAAUCCCGUCGUAGCCACCA
# DNA 1: CAATCTGAATTCCGGTCTCCC
# DNA 2: TGGTGGCTACGACGGGATT
# B5: GUCGUGG (DNA:RNA)
# RNA: B4 RNA with G27C
# DNA 1: CAATCTGAATTCCGGTCTCCC
# DNA 2: TGGTGGCTACGACGGGATT
# B6: GUGGUUG (DNA:RNA)
# RNA: B4 RNA with G30U
# DNA 1: CAATCTGAATTCCGGTCTCCC
# DNA 2: TGGTGGCTACGACGGGATT
# B7: UGCGAUG (DNA:RNA)
# RNA: B1 RNA with U27C, U28G, C29A, C31G
# DNA 1: CAATCTGAATTCCGGTCTCCC
# DNA 2: TGGTGGCTACGACGGGATT
# B8: UGCGCGA (DNA:RNA)
# RNA: B1 RNA with U27C, U28G, U30G, C31A
# DNA 1: CAATCTGAATTCCGGTCTCCC
# DNA 2: TGGTGGCTACGACGGGATT
# B9: CUGGAUG (DNA:RNA)
# RNA: B4 RNA with G25C, U29A, G30U
# DNA 1: CAATCTGAATTCCGGTCTCCC
# DNA 2: TGGTGGCTACGACGGGATT
# B10: UGGAUUU (DNA:RNA)
# RNA: B1 RNA with U27G, U28A, C29U, C31U
# DNA 1: CAATCTGAATTCCGGTCTCCC
# DNA 2: TGGTGGCTACGACGGGATT
# B11: CUGGAGA (DNA:RNA)
# RNA: B4 RNA with G25C, U29A, G31A
# DNA 1: CAATCTGAATTCCGGTCTCCC
# DNA 2: TGGTGGCTACGACGGGATT
# B12: CGGAUGU (DNA:RNA)
# RNA: B4 RNA with G25C, U26G, G28A, G31U
# DNA 1: CAATCTGAATTCCGGTCTCCC
# DNA 2: TGGTGGCTACGACGGGATT
# B13: UGGAUGU (DNA:RNA)
# RNA: B4 RNA with G25U, U26G, G28A, G31U
# DNA 1: CAATCTGAATTCCGGTCTCCC
# DNA 2: TGGTGGCTACGACGGGATT
# B14: UGGGAUG (DNA:RNA)
# RNA: B4 RNA with G25U, U26G, U29A, G30U
# DNA 1: CAATCTGAATTCCGGTCTCCC
# DNA 2: TGGTGGCTACGACGGGATT
# B15: UGCGAUC (DNA:RNA)
# RNA: B1 RNA with U27C, U28G, C29A
# DNA 1: CAATCTGAATTCCGGTCTCCC
# DNA 2: TGGTGGCTACGACGGGATT
# B16: UGGGGGA (DNA:RNA)
# RNA: B4 RNA with G25U, U26G, U29G, G31A
# DNA 1: CAATCTGAATTCCGGTCTCCC
# DNA 2: TGGTGGCTACGACGGGATT
# B17: UGGGAGA (DNA:RNA)
# RNA: B4 RNA with G25U, U26G, U29A, G31A
# DNA 1: CAATCTGAATTCCGGTCTCCC
# DNA 2: TGGTGGCTACGACGGGATT
# B18: CCCUGGA (DNA:RNA)
# RNA: B4 RNA with G25C, U26C, G27C, G28U, U29G, G31A
# DNA 1: CAATCTGAATTCCGGTCTCCC
# DNA 2: TGGTGGCTACGACGGGATT
# B19: CGUCGAU (DNA:RNA)
# RNA: B1 RNA with U25C, U28C, C29G, U30A, C31U
# DNA 1: CAATCTGAATTCCGGTCTCCC
# DNA 2: TGGTGGCTACGACGGGATT
# B20: AGGUGGG (DNA:RNA)
# RNA: B4 RNA with G25A, U26G, G28U, U29G
# DNA 1: CAATCTGAATTCCGGTCTCCC
# DNA 2: TGGTGGCTACGACGGGATT
# B21: CCUAAUC (DNA:RNA)
# RNA: B1 RNA with U25C, G26C, U28A, C29A
# DNA 1: CAATCTGAATTCCGGTCTCCC
# DNA 2: TGGTGGCTACGACGGGATT
# B22: CCCUUAA (DNA:RNA)
# RNA: B4 RNA with G25C, U26C, G27C, G28U, G30A, G31A
# DNA 1: CAATCTGAATTCCGGTCTCCC
# DNA 2: TGGTGGCTACGACGGGATT
# B23: AACGCGA (DNA:RNA)
# RNA: B4 RNA with G25A, U26A, G27C, U29C, G31A
# DNA 1: CAATCTGAATTCCGGTCTCCC
# DNA 2: TGGTGGCTACGACGGGATT
# B24: UCAGGUU (DNA:RNA)
# RNA: B1 RNA with G26C, U27A, U28G, C29G, C31U
# DNA 1: CAATCTGAATTCCGGTCTCCC
# DNA 2: TGGTGGCTACGACGGGATT
# B25: ACUCGCA (DNA:RNA)
# RNA: B1 RNA with U25A, G26C, U28C, C29G, U30C, C31A
# DNA 1: CAATCTGAATTCCGGTCTCCC
# DNA 2: TGGTGGCTACGACGGGATT
# B26: AACAGAA (DNA:RNA)
# RNA: GGGAGACCGGAAUUCAGAUUGUCCAACAGAAUUAAAUCCCGUCGUAGCCACCA
# DNA 1: CAATCTGAATTCCGGTCTCCC
# DNA 2: TGGTGGCTACGACGGGATT
# B27: AAACGGU (DNA:RNA)
# RNA: B26 RNA with C27A, A28C, A30G, A31U
# DNA 1: CAATCTGAATTCCGGTCTCCC
# DNA 2: TGGTGGCTACGACGGGATT
# B28: AGGAGGC (DNA:RNA)
# RNA: B26 RNA with A26G, C27G, A30G, A31C
# DNA 1: CAATCTGAATTCCGGTCTCCC
# DNA 2: TGGTGGCTACGACGGGATT
# B29: CUGAUGA (DNA:RNA)
# RNA: B4 RNA with G25C, G28A, G31A
# DNA 1: CAATCTGAATTCCGGTCTCCC
# DNA 2: TGGTGGCTACGACGGGATT
# B30: GUAUUGC (DNA:RNA)
# RNA: B4 RNA with G27A, G28U, G31C
# DNA 1: CAATCTGAATTCCGGTCTCCC
# DNA 2: TGGTGGCTACGACGGGATT
# B31: GGAUUGC (DNA:RNA)
# RNA: B4 RNA with U26G, G27A, G28U, G31C
# DNA 1: CAATCTGAATTCCGGTCTCCC
# DNA 2: TGGTGGCTACGACGGGATT
# B32: GGAAUGC (DNA:RNA)
# RNA: B4 RNA with U26G, G27A, G28A, G31C
# DNA 1: CAATCTGAATTCCGGTCTCCC
# DNA 2: TGGTGGCTACGACGGGATT
# B33: ACCAGGC (DNA:RNA)
# RNA: B26 RNA with A26C, A30G, A31C
# DNA 1: CAATCTGAATTCCGGTCTCCC
# DNA 2: TGGTGGCTACGACGGGATT
# B34: GUAAUGC (DNA:RNA)
# RNA: B4 RNA with G27A, G28A, G31C
# DNA 1: CAATCTGAATTCCGGTCTCCC
# DNA 2: TGGTGGCTACGACGGGATT
# B35: UGAAUGA (DNA:RNA)
# RNA: B26 RNA with A25U, A26G, C27A, G29U, A30G
# DNA 1: CAATCTGAATTCCGGTCTCCC
# DNA 2: TGGTGGCTACGACGGGATT
# B36: AGGCUUG (DNA:RNA)
# RNA: B4 RNA with G25A, U26G, G28C, G30U
# DNA 1: CAATCTGAATTCCGGTCTCCC
# DNA 2: TGGTGGCTACGACGGGATT
# B37: CCGUUGC (DNA:RNA)
# RNA: B4 RNA with G25C, U26C, G28U, G31C
# DNA 1: CAATCTGAATTCCGGTCTCCC
# DNA 2: TGGTGGCTACGACGGGATT
# B38: GAAAUGC (DNA:RNA)
# RNA: B4 RNA with U26A, G27A, G28A, G31C
# DNA 1: CAATCTGAATTCCGGTCTCCC
# DNA 2: TGGTGGCTACGACGGGATT
# B39: UGAUGAA (DNA:RNA)
# RNA: B26 RNA with A25U, A26G, C27A, A28U
# DNA 1: CAATCTGAATTCCGGTCTCCC
# DNA 2: TGGTGGCTACGACGGGATT
# Target: T1, RBFOX1 RRM
# Assay: EMSA; HiTS-Eq, 1 nM pool, 10 min; buffer printed only for the single-RNA assays: 10 mM Tris pH 7.5, 150 mM NaCl, 3.4 mM EDTA, 0.001% NP-40, 30 C
# Conditions: tags: His6 N-terminal (pET28a); label: 5' 32P
# In short: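 A pool of RNA with 7 randomized nucleotides, 5′-radiolabelled and with DNA-annealed flanks, was equilibrated at 1 nM for 10 min in 50 µL with purified RbFox RRM, wild type or mutant, across increasing protein concentrations. Free RNA was separated by 8% native PAGE, excised, reverse-transcribed, barcoded by PCR and sequenced. Relative association constants were obtained from read-count changes of each RNA species versus the control reaction and normalised to the cognate motif.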
row,Binder,binding signal
1,B1,0.0181 KA relative to UGCAUGU
2,B2,0.00707 KA relative to UGCAUGU
3,B3,0.00734 KA relative to UGCAUGU
4,B4,0.0237 KA relative to UGCAUGU
5,B5,0.0185 KA relative to UGCAUGU
6,B6,0.0321 KA relative to UGCAUGU
7,B7,0.0369 KA relative to UGCAUGU
8,B8,0.0211 KA relative to UGCAUGU
9,B9,0.0353 KA relative to UGCAUGU
10,B10,0.0242 KA relative to UGCAUGU
11,B11,0.0188 KA relative to UGCAUGU
12,B12,0.0261 KA relative to UGCAUGU
13,B13,0.0494 KA relative to UGCAUGU
14,B14,0.0414 KA relative to UGCAUGU
15,B15,0.0166 KA relative to UGCAUGU
16,B16,0.0155 KA relative to UGCAUGU
17,B17,0.025 KA relative to UGCAUGU
18,B18,0.013 KA relative to UGCAUGU
19,B19,0.00831 KA relative to UGCAUGU
20,B20,0.0126 KA relative to UGCAUGU

row,Binder,binding signal
1,B21,0.00151 KA relative to UGCAUGU
2,B22,0.00271 KA relative to UGCAUGU
3,B23,0.00453 KA relative to UGCAUGU
4,B24,0.0129 KA relative to UGCAUGU
5,B25,0.0123 KA relative to UGCAUGU
6,B26,0.00258 KA relative to UGCAUGU
7,B27,0.0059 KA relative to UGCAUGU
8,B28,0.0129 KA relative to UGCAUGU
9,B29,0.0162 KA relative to UGCAUGU
10,B30,0.0151 KA relative to UGCAUGU
11,B31,0.0376 KA relative to UGCAUGU
12,B32,0.0946 KA relative to UGCAUGU
13,B33,0.00626 KA relative to UGCAUGU
14,B34,0.0131 KA relative to UGCAUGU
15,B35,0.0319 KA relative to UGCAUGU
16,B36,0.0346 KA relative to UGCAUGU
17,B37,0.0124 KA relative to UGCAUGU
18,B38,0.0136 KA relative to UGCAUGU
19,B39,0.0191 KA relative to UGCAUGU
